Values without a mark were called inactive. Inconclusive results are not listed. Where a call stands in place of a potency, no number is given. Active and inactive are the calls of the source. Unless noted, calls follow the shape of the dose curve; as a rule, active = well fitted curve in the direction sought with a large enough effect in the repeat runs; inconclusive = weak or mixed curves; inactive = no such curve, though single readings can be large; an effect the other way counts as inactive or inconclusive.
Experiments:
[1] = qHTS RealTime-Glo MT Cell Viability Assay in HEK293 cells - 24 hour (AID 1224886); also: top concentration of the series differs between compounds; nearly all actives have a fitted effect of over 50% in size
Summary of the method: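 Homogeneous bioluminescent viability format in HEK293 cells (600 cells/well). Following 5 h at 37 C/5% CO2, 23 nL compound was pintooled; the signal was measured repeatedly during 40 h incubation.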

[2] = qHTS RealTime-Glo MT Cell Viability Assay in HEK293 cells - 8 hour (AID 1224887); also: top concentration of the series differs between compounds; nearly all actives have a fitted effect of over 50% in size
Summary of the method: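 Real-time viability in HEK293: signal arises when living cells convert a prosubstrate for NanoLuc in the medium, so luminescence tracks viable cell number. Compound (23 nL, DMSO) added 5 h post-seeding; kinetic reads at 0–40 h, 37 C.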

[3] = A CellTox Green Cytotoxicity Assay to monitor cytotoxicity in HEK293 cells - 16 hour (AID 1224888); also: nearly all actives have a fitted effect of over 35% in size
Summary of the method: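 Cells (HEK293, 600/well) and dye reagent are dispensed together. After 5 h at 37 C, 23 nL compound is pinned in. Plates stay at 37 C for 40 h with fluorescence read at 0h, 8h, 16h, 24h, 32h and 40h.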

[4] = qHTS RealTime-Glo MT Cell Viability Assay in HepG2 cells - 0 hour (AID 1224889); also: nearly all actives have a fitted effect of over 50% in size
Summary of the method: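 Cell number in HepG2 cultures estimated from NanoLuc luminescence generated by metabolic reduction of a prosubstrate by living cells. The homogeneous, nonlytic format allowed repeated reads at 0, 8, 16, 24, 32 and 40 h of compound exposure.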

[5] = A CellTox Green Cytotoxicity Assay to monitor cytotoxicity in HepG2 cells - 8 hour (AID 1224890); also: nearly all actives have a fitted effect of over 45% in size
Summary of the method: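 Cells and non-lytic dye reagent are dispensed together (600 HepG2 cells/well) and incubated 5 h before DMSO compound transfer. Kinetic fluorescence is then recorded in the same wells during 40 h at 37 C.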

[6] = qHTS assay to identify small molecule antagonists of the estrogen receptor alpha (ER-alpha) signaling pathway using the BG1 cell line in the presence of 0.1 nM 17-beta-estradiol - cell viability counter screen (AID 1259241); also: nearly all actives have a fitted effect of over 40% in size
Summary of the method: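 VM7Luc4E2 cells (endogenous full-length ER-alpha, 4xERE-luciferase), cultured 5 days in charcoal-stripped serum, exposed to compounds with 0.1 nM 17beta-estradiol (final) for 22 hr at 37C. Viability read in same wells as live-cell protease fluorescence after 30 min.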

[7] = qHTS assay to identify small molecule antagonists of the androgen receptor (AR) signaling pathway using the MDA cell line in the presence of 0.5 nM R1881 - cell viability counter screen (AID 1259242); also: nearly all actives have a fitted effect of over 45% in size
Summary of the method: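 Steps: plate MDA-kb2 cells, rest 5 hr at 37C without CO2; pin in compounds in DMSO; add R1881 to 0.5 nM final; incubate 16 hr; add CellTiter-Fluor, 30 min; read fluorescence.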

[8] = qHTS assay to identify small molecule HDAC inhibitors (AID 1259364);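 also: wild-type HCT-116 cells with endogenous class I/II HDAC activity; top concentration of the series differs between compounds; nearly all actives have a fitted effect of over 45% in size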
Summary of the method: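 Cells (HCT-116, wild type) are seeded at 1,500 per well, incubated overnight, treated with compound in DMSO for 2 hr, then developed with HDAC-Glo I/II reagent for 30 min at room temperature.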

[9] = qHTS assay to identify small molecule HDAC inhibitors - cell viability counter screen (AID 1259365); also: series mostly up to about 92 µM; nearly all actives have a fitted effect of over 50% in size
Summary of the method: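 Wild-type HCT-116 cells, 1,500/well, cultured overnight, then compound-treated 2 h at 37 C. Viability measured as ATP luminescence with CellTiter-Glo after 30 min at room temperature.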

[10] = qHTS assay to identify small molecule agonists of the sonic hedgehog signaling (Shh) pathway - cell viability counter screen (AID 1259366); also: nearly all actives have a fitted effect of over 50% in size
Summary of the method: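 NIH/3T3-derived Gli1-Luc reporter cells, 2,000 per well, received compound after 4 h and were treated about 23 h at 37C. Viability measured in the same wells by CellTiter-Fluor fluorescence after 1 h.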

[11] = qHTS assay to identify small molecule antagonists of the sonic hedgehog signaling (Shh) pathway - cell viability counter screen (AID 1259367); also: nearly all actives have a fitted effect of over 55% in size
Summary of the method: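 Fluorescence read-out (CellTiter-Fluor, 1 hr at 37C) taken after 23 hr compound treatment of 3T3 Gli1-Luc cells stimulated with conditioned medium. Cells were seeded at 2,000 per well and pre-incubated 4 hr.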

[12] = qHTS assay to identify small molecule agonists of the sonic hedgehog signaling (Shh) pathway (AID 1259368; calls by dose curve;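 also: NIH/3T3-derived 3T3Gli1-Luc cells carrying a stable Gli1-driven firefly luciferase reporter; series mostly up to about 92 µM; nearly all actives have a fitted effect of over 15% in size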)
Summary of the method: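 Cells of a mouse NIH/3T3 clone stably expressing luciferase under the Gli1 transcriptional response element are exposed to test chemicals for 24 hr at 37 C. Pathway activation is detected as a rise in luminescence.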

[13] = qHTS assay to identify small molecule antagonists of the sonic hedgehog signaling (Shh) pathway (AID 1259369; calls by dose curve; also: nearly all actives have a fitted effect of over 45% in size)
Summary of the method: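 Cells are plated and held 4hr at 37 C, compounds (DMSO) are pinned in, conditioned medium is added to stimulate the pathway, and after 24hr luciferase reagent is added for 30min before luminescence is read.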

[14] = target: Estrogen receptor beta (Homo sapiens) (UniProt Q92731); experiment: qHTS assay to identify small molecule agonists of the estrogen receptor beta (ER-beta) signaling pathway (AID 1259377; active = well fitted activation curve with a large enough effect in the signal ratio in the repeat runs, not every such curve was filed as active; the % refers to the signal ratio)
Summary of the method: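 ER-beta-UAS-bla HEK293T cells in medium with 2% charcoal-stripped FBS were exposed to compounds for 16 h at 37C. Beta-lactamase reporter activity was read as fluorescence after 2 h with LiveBLAzer B/G FRET substrate at room temperature.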

[15] = target: Estrogen receptor beta (Homo sapiens) (UniProt Q92731); experiment: qHTS assay to identify small molecule antagonists of the estrogen receptor beta (ER-beta) signaling pathway (AID 1259378; active = well fitted inhibition curve with a large enough effect in the signal ratio in the repeat runs, not every such curve was filed as active; the % refers to the signal ratio)
Summary of the method: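 ER-beta-UAS-bla HEK293T cells in 2% charcoal-stripped FBS medium treated with compound plus 1nM final 17-beta-estradiol for 16 hr at 37C. Beta-lactamase reporter read by FRET substrate fluorescence after 2 hours at room temperature.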

[16] = qHTS assay to identify small molecule agonists of the androgen receptor (AR) signaling pathway in the presence of an antagonist - cell viability counter screen (AID 1259379);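 also: MDA-kb2 human breast cancer cells carrying an MMTV luciferase reporter; series mostly up to about 92 µM; nearly all actives have a fitted effect of over 25% in size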
Summary of the method: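 Cytotoxicity is assessed by CellTiter-Fluor in MDA-kb2 cells carrying an MMTV-driven luciferase reporter. Cells receive 3.0uM nilutamide plus compounds at 15 concentrations and incubate 16 hr at 37C without CO2 before fluorescence reading.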

[17] = target: Estrogen receptor (Homo sapiens) (UniProt P03372); experiment: qHTS assay to identify small molecule antagonists of the estrogen receptor alpha (ER-alpha) signaling pathway using the BG1 cell line in the presence of 0.1 nM 17-beta-estradiol (AID 1259244); also: nearly all actives have a fitted effect of over 50% in size
Summary of the method: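 Antagonist mode: compounds in DMSO are pinned onto VM7Luc4E2 reporter cells, 0.1 nM final 17beta-estradiol is added, and after 22 h at 37C luciferase luminescence is measured with ONE-Glo.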

[18] = target: Androgen receptor (Homo sapiens) (UniProt P10275); experiment: qHTS assay to identify small molecule antagonists of the androgen receptor (AR) signaling pathway using the MDA cell line in the presence of 0.5 nM R1881 (AID 1259243); also: nearly all actives have a fitted effect of over 50% in size
Summary of the method: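 Stably transfected MDA-kb2 cells express luciferase from an MMTV promoter bearing both AR and GR response elements. Compounds plus 0.5 nM R1881 (final) were incubated 16 hr at 37C without CO2, then luminescence measured.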

[19] = qHTS assay to identify small molecule agonists of the estrogen receptor beta (ER-beta) signaling pathway - cell viability counter screen (AID 1259380); also: nearly all actives have a fitted effect of over 30% in size; also: potency is read from the fitted curve at half-maximal effect
Summary of the method: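 Cytotoxicity is measured in parallel with the reporter screen: after 16 hr compound exposure at 37C and a 2 hr LiveBLAzer step, CellTiter-Glo is added to the same ER-beta-UAS-bla HEK293T wells and luminescence read after 30 min.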

Sequence of Estrogen receptor (Homo sapiens) (P03372 whole entry, looked up): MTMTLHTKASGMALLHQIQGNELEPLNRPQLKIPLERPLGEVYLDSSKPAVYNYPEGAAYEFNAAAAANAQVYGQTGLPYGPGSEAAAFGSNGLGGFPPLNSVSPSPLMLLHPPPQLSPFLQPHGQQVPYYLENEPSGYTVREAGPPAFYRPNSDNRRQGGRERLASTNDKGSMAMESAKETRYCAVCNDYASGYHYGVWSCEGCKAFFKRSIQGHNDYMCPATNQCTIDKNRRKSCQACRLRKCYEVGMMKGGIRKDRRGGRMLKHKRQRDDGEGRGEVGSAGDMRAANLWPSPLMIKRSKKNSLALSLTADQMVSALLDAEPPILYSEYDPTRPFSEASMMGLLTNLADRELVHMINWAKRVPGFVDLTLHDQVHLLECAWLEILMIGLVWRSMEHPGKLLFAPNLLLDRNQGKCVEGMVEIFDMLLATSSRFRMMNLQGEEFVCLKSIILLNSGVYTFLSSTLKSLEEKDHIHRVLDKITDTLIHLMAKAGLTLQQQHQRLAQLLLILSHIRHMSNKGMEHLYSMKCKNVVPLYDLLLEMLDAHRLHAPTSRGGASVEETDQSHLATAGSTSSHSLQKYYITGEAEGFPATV
Sequence of Estrogen receptor beta (Homo sapiens) (Q92731 whole entry, looked up): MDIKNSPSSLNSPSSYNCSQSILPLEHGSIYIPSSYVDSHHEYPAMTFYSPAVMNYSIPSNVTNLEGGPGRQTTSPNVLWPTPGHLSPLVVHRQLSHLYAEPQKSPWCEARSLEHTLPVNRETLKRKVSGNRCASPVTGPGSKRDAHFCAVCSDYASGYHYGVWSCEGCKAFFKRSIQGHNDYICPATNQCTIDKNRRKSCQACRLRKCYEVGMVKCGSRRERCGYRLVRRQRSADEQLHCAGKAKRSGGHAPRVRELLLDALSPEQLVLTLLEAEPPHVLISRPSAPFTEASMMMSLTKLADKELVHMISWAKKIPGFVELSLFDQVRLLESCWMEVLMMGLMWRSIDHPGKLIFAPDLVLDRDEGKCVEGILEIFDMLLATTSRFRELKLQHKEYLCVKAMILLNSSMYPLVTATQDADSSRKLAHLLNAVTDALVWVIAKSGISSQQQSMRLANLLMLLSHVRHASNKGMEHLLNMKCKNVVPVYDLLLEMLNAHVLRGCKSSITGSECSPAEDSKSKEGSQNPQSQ
Sequence of Androgen receptor (Homo sapiens) (P10275 whole entry, looked up): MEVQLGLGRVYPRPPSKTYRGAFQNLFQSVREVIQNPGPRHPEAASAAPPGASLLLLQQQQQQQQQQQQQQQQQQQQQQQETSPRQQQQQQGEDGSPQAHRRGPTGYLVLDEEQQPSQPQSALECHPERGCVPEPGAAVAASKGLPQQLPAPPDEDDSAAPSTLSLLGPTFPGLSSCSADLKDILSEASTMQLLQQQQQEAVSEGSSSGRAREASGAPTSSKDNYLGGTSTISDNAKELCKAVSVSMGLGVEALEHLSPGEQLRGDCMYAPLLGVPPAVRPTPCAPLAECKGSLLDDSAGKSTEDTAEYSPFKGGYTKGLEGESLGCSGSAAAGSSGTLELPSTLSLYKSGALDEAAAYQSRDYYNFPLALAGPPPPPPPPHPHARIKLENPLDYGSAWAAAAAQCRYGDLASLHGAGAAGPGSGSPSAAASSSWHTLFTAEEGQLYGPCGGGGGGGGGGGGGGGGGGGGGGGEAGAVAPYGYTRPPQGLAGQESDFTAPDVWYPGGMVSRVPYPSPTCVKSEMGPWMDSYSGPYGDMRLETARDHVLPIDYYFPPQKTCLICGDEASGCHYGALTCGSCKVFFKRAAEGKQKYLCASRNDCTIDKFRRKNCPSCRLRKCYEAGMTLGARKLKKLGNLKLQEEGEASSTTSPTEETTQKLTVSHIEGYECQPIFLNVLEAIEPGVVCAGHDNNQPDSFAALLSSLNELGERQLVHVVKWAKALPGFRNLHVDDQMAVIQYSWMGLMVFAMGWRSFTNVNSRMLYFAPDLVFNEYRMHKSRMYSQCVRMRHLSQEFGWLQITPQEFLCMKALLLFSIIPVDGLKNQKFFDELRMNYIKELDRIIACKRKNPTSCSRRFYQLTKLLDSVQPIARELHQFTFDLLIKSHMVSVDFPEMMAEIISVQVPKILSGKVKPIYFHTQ

| SMILES | Potency [1] | Potency [2] | Potency [3] | Potency [4] | Potency [5] | Potency [6] | Potency [7] | Potency [8] | Potency [9] | Potency [10] | Potency [11] | Potency [12] | Potency [13] | outcome [14] | Potency [15] | Potency [16] | Potency [17] | Potency [18] | Potency [19] |
| --- | --- | --- | --- | --- | --- | --- | --- | --- | --- | --- | --- | --- | --- | --- | --- | --- | --- | --- | --- |
| CC(CC(C)(C)C)CC(C)(C)CC(C)(C)C (stereo not given) | inactive | inactive | inactive | inactive | inactive | inactive | inactive | inactive | inactive | inactive | inactive | inactive | inactive | inactive | inactive | inactive |  |  |  |
| CC1(C)[C@H]2CC[C@]1(C)C(=O)C2 | inactive | inactive | inactive | inactive | inactive | inactive | inactive | inactive | inactive |  | inactive | inactive |  |  | inactive | inactive | inactive |  |  |
| O=c1cc[nH]cc1 | inactive | inactive | inactive | inactive | inactive | inactive | inactive | inactive | inactive | inactive | inactive | inactive | inactive | inactive | inactive | inactive | inactive |  |  |
| C/C=C/C(=O)OCC(C)C | inactive | inactive | inactive | inactive | inactive | inactive | inactive | inactive | inactive | inactive | inactive | inactive | inactive | inactive | inactive | inactive | inactive | inactive |  |
| CC1=CC[C@@H](C(C)(C)O)CC1 | inactive | inactive | inactive | inactive | inactive | inactive | inactive |  | inactive | inactive | inactive | inactive | inactive |  |  | inactive | inactive | inactive | inactive |
| CCCCCCCCCCCC(=O)Cl | inactive | inactive | inactive | inactive | inactive | inactive | inactive | inactive | inactive | inactive | inactive | inactive | inactive |  |  | inactive | inactive |  | 34.4 µM (active) |
| Nc1c(Br)cc([N+](=O)[O-])cc1Br | inactive | inactive | inactive | inactive | inactive | inactive | inactive | inactive | inactive | inactive | inactive | inactive | inactive | inactive | inactive | inactive | inactive |  | inactive |

From PubChem BioAssay (Tox21)
